A selection: hits, their analogues and other compounds. The true share with any hit is near 8%.
MCF10A rerep = A quantitative high throughput screen for small molecules that induce DNA re-replication in MCF 10a normal breast cells | MCF 10A DNA re-replication, Hoechst nuclear intensity, 48 h | Potency, µM (highest dose often 46.1 µM), for the others: top-dose activity, positive = re-replication, actives largely listed as activators | AID 624296, 2012 | actives 2.9% (n = 350,000); further: % of control where 0% means no effect; nearly all actives have a fitted effect of over 50% in size
KB-V1 cytotox = qHTS assay for MDR1-selective chemotherapeutics: Primary screen using the drug-selected MDR subline cells KB-V1; KB-V1 MDR cells viability, CellTiter-Glo, 72 h; Potency, µM (top dose mostly 46.1 µM), usual class: cytotoxic; actives 3.4% (n = 400,000); further: on the % scale 0 is the no-effect control and ±100 the full control effect; nearly all actives have a fitted effect of over 60% in size
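In this primary screen, KB-V1 cells overexpressing P-gp are incubated with library compounds (lowest to highest concentration) for 72 h at 37 degrees C before a luminescent ATP viability read.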
SW480 rereplic = A quantitative high throughput screen for small molecules that induce DNA re-replication in SW480 colon adenocarcinoma cells | SW480 DNA re-replication, Hoechst DNA content imaging, 48 h | actives 1.8% (n = 340,000) | Potency, µM (series often up to 46.1 µM), inactives show top-dose re-replication activation, most hits filed as activators; further: % of control where 0% means no effect; nearly all actives have a fitted effect of over 55% in size
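Readout is total intensity of Hoechst-stained nuclei, excited at 405 nm and collected at 500-530 nm. Compound treatment lasted 48 hr at 37 C in 5% CO2 before staining.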
HT1080 IDH1KD tx = qHTS for induction of synthetic lethality in tumor cells producing 2HG: qHTS for the HT-1080-IDH1KD cell line | Potency, µM (top dose mostly 46.1 µM), for the others: at the top dose activity, negative = toxicity, hits mostly cytotoxic | AID 686971, 2013 | actives 2% (n = 360,000) | HT-1080 IDH1 knockdown viability, ATP luminescence, 48 h;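 further: 0% = DMSO wells and -100% = cell-free medium wells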
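IDH1KD HT-1080 cells, 750/well, RPMI + 5% FBS; compound pinned after 2 h settling; 48 h, 37 °C; CellTiter-Glo luminescence; % activity normalised to DMSO and no-cell wells; curves fitted, classed by r2 and efficacy.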
HT1080-NT tox = qHTS for induction of synthetic lethality in tumor cells producing 2HG: qHTS for the HT-1080-NT fibrosarcoma cell line. HT-1080-NT fibrosarcoma viability, CellTiter-Glo ATP luminescence, 48 h. Potency, µM (titrated, usually from 46.1 µM), without a hit: at the top dose activity, negative = less viability, actives largely listed as cytotoxic. actives 1.6% (n = 360,000). AID 686970, 2013;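 further: NT is the 2HG producing partner of a matched IDH1 knockdown line; 0% = DMSO-treated cells and -100% = media-only wells without cells; nearly all actives have a fitted effect of over 55% in size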
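Fibrosarcoma NT cells, 750 per well in 5% FBS RPMI, were exposed to compound for 48 hours. Viability: CellTiter-Glo luminescence.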
KB-3-1 tox = qHTS assay for MDR1-selective chemotherapeutics: Primary screen using the parental adenocarcinoma cell KB-3-1; Potency, µM (top dose mostly 46.1 µM), hits mostly cytotoxic; KB-3-1 viability, CellTiter-Glo ATP luminescence, 72 h; actives 1.4% (n = 400,000); further: on the % scale 0 is the no-effect control and ±100 the full control effect; nearly all actives have a fitted effect of over 60% in size
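Screening of KB-3-1 cells (DMEM, 10% FBS, phenol-red free) ran from lowest to highest compound concentration; after 72 h at 37 °C viability was read luminescently and curves fitted.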
* marks the source's active call; other numbers are inactive results; i = inactive; ? = inconclusive; . = no result shown; [ ] = another dose, or the depositor's remark. The call rests on the fitted dose curve; in most records, active means well fitted curve in the direction sought with a large enough effect; inconclusive means small, poorly fitted or top-dose-only effect, or another doubt; inactive means no such curve, though single readings can be large; an effect the other way counts as inactive or inconclusive. Potency means the concentration at half of the fitted maximal effect.

SMILES | MCF10A rerep | KB-V1 cytotox | SW480 rereplic | HT1080 IDH1KD tx | HT1080-NT tox | KB-3-1 tox
CCSc1nnc(NC(=O)CSc2nccn2-c2cccc(C)c2C)s1 | 24.5% | 20.6µM* | 1.9% | -2.9% | -1.2% | i
Cc1cc(C)c2nc(N3CCCC(C(=O)N4CCN(c5ncccn5)CC4)C3)sc2c1 (centres undefined) | 14.6µM* | 10.3µM* | 14.4% | 4.2% | 2.8% | ?
COCCn1c(C)cc(O)c(C(c2cccc(F)c2)N2CCN(c3ccccc3)CC2)c1=O (centres undefined) | . | i | . | . | . | i
O=C(NC1CCCCC1)C(c1ccccc1F)n1c(=O)c(-c2cc3ccccc3[nH]2)nc2ccccc21 (centres undefined) | . | ? | . | ? | -24.5% | ?
NC(=O)c1cccc(-c2ccnc3c2CC(C(=O)NCCc2ccccc2)O3)c1 (centres undefined) | . | i | . | 7.31µM* | ? | ?
Cc1cccc(N2CCN(C(=O)Cc3c(C(=O)O)c(C)cn3C)CC2C)c1 (centres undefined) | . | i | . | . | . | i
COc1ccc(Cn2c(=O)[nH]c3cc(C(=O)N4CCN(c5ccccc5OC)CC4)ccc3c2=O)cc1 | 12.9% | ? | ? | -19.0% | ? | 20.6µM*
Cn1c(=O)[nH]c(=O)c2c1nc(N1CCN(CCO)CC1)n2Cc1ccccc1Cl | 0.651µM* | i | -16.1% | -5.2% | -7.2% | i
Cc1nn(-c2ccccc2)c(N)c1N=Nc1cccc(S(=O)(=O)N2CCOCC2)c1 | -13.5% | 4.11µM* | ? | ? | ? | ?
CC[N+]1(CC(=O)c2ccc(Cl)cc2)CCCCC1 | . | i | . | . | . | i
CCOC(=O)C1CCCN(C(=O)C2c3ccccc3Oc3ccccc32)C1 (centres undefined) | 10.9% | 11.6µM* | -3.6% | 0.7% | 6.4% | i
CC(C)=NNc1nc2sc3c(c2c(=O)[nH]1)CC(C)(C)OC3 | 11.6µM* | i | ? | -21.0% | 6.0% | i
COc1ccccc1N1CCN(C(=O)c2cnn(-c3ccc(C)c(C)c3)c2C2CCN(C(=O)OC(C)(C)C)CC2)CC1 | . | i | . | . | . | 20.6µM*
O=C(CN1CCN(C(=O)c2ccco2)CC1)N1CCc2[nH]c3ccccc3c2C1 | 6.6% | i | -1.5% | 9.8% | 29.6% | i
Cc1nn(S(=O)(=O)c2ccc(C(C)C)cc2)c(C)c1S(=O)(=O)N1CCCCCC1 | . | ? | . | . | . | i
COc1cccc(-c2cc(=O)c3cc(NC(=O)c4ccc(Cl)cc4)ccc3[nH]2)c1 | ? | i | ? | -0.5% | -5.5% | 1.3µM*
CCOc1cccc2sc(N(CCCN(C)C)C(=O)c3ccc(S(=O)(=O)N(CC)Cc4ccccc4)cc3)nc12 | ? | 10.3µM* | 25.3% | 23.1µM* | ? | ?
O=C(C[n+]1cnn(CC(=O)c2ccc(Cl)cc2Cl)c1)c1ccc([N+](=O)[O-])cc1 | 10.6% | i | ? | -14.1% | -15.5% | 18.4µM*
c1ccc2c(N3CCCCC3)nc(N3CCCCC3)nc2c1 | -3.6% | ? | -6.1% | -5.4% | 1.0% | ?
O=C(Nc1cnc(N2CCN(c3ccccc3)CC2)c(C(=O)O)c1)c1cccs1 | . | ? | . | . | . | i
CCC(c1nnnn1Cc1ccccc1)N1CCN(c2ccccc2)CC1 (centres undefined) | -0.9% | 23.1µM* | -15.5% | 7.9% | -0.9% | i
O=C(Nc1cccc(S(=O)(=O)N2CCCCC2)c1)c1ccc(OCC2CCCO2)cc1 (centres undefined) | 7.4% | 8.2µM* | 6.3% | -11.2% | -11.5% | i
CCOc1ccccc1NC(=O)c1ccccc1N(C)S(C)(=O)=O | -5.6% | i | -8.6% | 11.0% | 9.8% | i
CCC(C)(C)n1nnnc1C(C(C)C)N(Cc1cccnc1)Cc1ccco1 (centres undefined) | 10.6% | i | -37.5% | -7.2% | 17.0% | i
COc1ccccc1NC(=O)COc1ccc(/C=N/NS(=O)(=O)c2ccc(C)cc2)cc1 | ? | i | 19.1% | 3.6% | 4.9% | i
SMILES | MCF10A rerep | KB-V1 cytotox | SW480 rereplic | HT1080 IDH1KD tx | HT1080-NT tox | KB-3-1 tox
CCCN1CNc2c(c(=O)[nH]c(=S)n2CCCc2ccccc2)C1 | . | . | . | -28.9% | -23.0% | .
Cc1cc(NC(=O)CSc2nccn2-c2cccc(F)c2)no1 | -0.5% | 16.4µM* | 1.5% | 8.0% | 13.5% | i
Cc1ccc(NC(=O)c2nc(-c3ccncc3)no2)c(Cl)c1 | . | i | . | . | . | i
Cc1ccc(NC(=O)c2ccc(OC(=O)c3ccco3)cc2)cc1 | 20.6µM* | i | ? | -18.9% | 4.0% | i
Cc1ccc(S(=O)(=O)N2CCCCC2)cc1NC(=O)CCOc1ccccc1 | 6.3% | ? | 10.4% | -1.8% | 1.8% | i
Cc1ccc(-c2cn3nc(N4CCCC(C(=O)Nc5ccc(F)cc5)C4)sc3n2)cc1 (centres undefined) | . | i | . | . | . | i
COc1ccc(-c2cc(C(=O)N3CCN(c4ccccn4)CC3)c3ccccc3n2)cc1 | ? | i | 20.6µM* | ? | ? | i
Cc1ccc([N+](=O)[O-])c(Oc2ncnc3c2oc2ccccc23)c1 | . | i | . | . | . | i
CC(C)Cn1cc(NC(=O)N2CCN(c3cccc(Cl)c3)CC2)c2ccccc2c1=O | . | i | . | . | . | i
Cn1nc(C(=O)Nc2ccc(F)c(Cl)c2)c2c1-c1ccccc1S(=O)(=O)C2 | . | i | . | . | . | i
CCOC(=O)c1c(C)[nH]c(C(=O)COC(=O)C2(C)CC2(Cl)Cl)c1C (centres undefined) | 6.7% | 13µM* | 15.7% | ? | 13.1% | i
Cc1ccc(C)n1-c1c(C(=O)NCCCN2CCN(c3ccc(F)cc3)CC2)sc2ncccc12 | . | i | . | . | . | i
Cc1cc(Cl)ccc1NC(=O)C1CCN(S(=O)(=O)c2ccc3[nH]c(=O)ccc3c2)CC1 | . | i | . | . | . | i
Cc1cccc(-n2c(=O)c3c(c4cc(C)ccc4n3C)n(CC(=O)NCCC3=CCCCC3)c2=O)c1 | . | i | . | . | . | i
CCN1CCN(C(=O)c2ccc(-c3nc4ccccc4s3)s2)CC1 | ? | i | -16.5% | -10.2% | -1.4% | i
COc1cc(C=CC(=O)c2ccccc2)cc(OC)c1OC | . | 23.1µM* | . | 8.2µM* | 10.3µM* | ?
Cc1nn(C)c(Cl)c1S(=O)(=O)N(Cc1ccco1)c1ncnc2nc[nH]c12 | . | i | . | . | . | i
CC(C)c1nnc(NC(=O)CC(C)c2ccccc2)s1 (centres undefined) | -1.4% | i | 4.6% | -4.1% | -8.5% | i

Screens: PubChem, National Center for Advancing Translational Sciences (NCATS)
